These results are taken from PubChem BioAssay (Tox21).

A short description of assay [1]: Nuclear factor erythroid 2-related factor 2/antioxidant responsive element (Nrf2/ARE) small molecule agonists: qHTS cell viability counter screen in human keratinocytes (AID 1919968; active = well fitted curve in the direction sought with a large enough effect in the repeat runs; an effect the other way counts as inactive or inconclusive; also: nearly all actives have a fitted effect of over 55% in size; also: potency is read from the fitted curve at half-maximal effect). In a few lines:
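Parallel cytotoxicity read: KeratinoSens HaCaT cells, compound treatment 23 h, viability by CellTiter-Fluor fluorescence 1 h post-reagent.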

Assay [2] is described as follows: Nuclear factor erythroid 2-related factor 2/antioxidant responsive element (Nrf2/ARE) small molecule agonists: luciferase reporter gene qHTS assay in human keratinocytes (AID 1919969). Also: nearly all actives have a fitted effect of over 35% in size. Also: potency is read from the fitted curve at half-maximal effect. Background: A reporter such as luciferase makes a cellular process visible.
For assay [3], the target named is Gonadotropin-releasing hormone receptor (Homo sapiens) (UniProt P30968). As to the kind of experiment: Human gonadotropin-releasing hormone receptor (GnRHR) small molecule agonists, calcium flux assay in GnRHR-HEK293 cells (AID 1920063). Also: nearly all actives have a fitted effect of over 35% in size. The method, boiled down: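 Calcium flux, agonist mode, human GnRHR stably integrated in HEK293; dye 1 h at 37 C before compound; Ex/Em=480/540 kinetic read, 3 min; 15 concentrations, triplicate.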

Assay [4] addresses KiSS-1 receptor (Homo sapiens) (UniProt Q969F8). As to the kind of experiment: Human kisspeptin (KISS1R) small molecule agonists, calcium flux assay in KISS1R-HEK293 cells (AID 1920064; active = well fitted curve in the direction sought with a large enough effect in the repeat runs; an effect the other way counts as inactive or inconclusive). The method, boiled down: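 Triplicate 15-concentration series were applied to dye-loaded human KISS1R HEK293 cells, and agonist-evoked calcium fluorescence was captured for 3 min.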
Assay [5] in a line: G protein-coupled receptor (GPCR) small molecule agonists, calcium flux assay: HEK293 wild type cell line counter screen (AID 1920065). The method, boiled down:
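Non-specific calcium responders were flagged by adding DMSO-dissolved compounds to dye-loaded cells and reading 480/540 nm fluorescence each second for 3 min; ATP served as positive control.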

The nature of assay [6]: p53 small molecule agonists, cell-based qHTS assay with human liver microsomes (AID 1963577). The method, boiled down: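 Fluorescence of the beta-lactamase reporter in p53RE-bla cells, detected with LiveBLAzer substrate (2 h, room temperature, dark), served as the read-out after 16 h compound exposure at 37 C with human liver microsomes and NADPH, each 0.5 mg/mL final.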

Assay [7] can be described thus: p53 small molecule agonists, cell-based qHTS assay with rat liver microsomes (AID 1963578). The method, boiled down: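 Cells carrying a p53 response element–beta-lactamase reporter were plated and rested 5 h, then dosed with compound in DMSO plus rat liver microsomes and NADPH, each at 0.5 mg/mL final. After 16 h at 37 C, LiveBLAzer substrate was added for 2 h.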

Assay [8] in a line: p53 small molecule agonists, cell-based qHTS assay with human liver microsomes: qHTS cell viability counter screen (AID 1963579). Also: nearly all actives have a fitted effect of over 45% in size. Also: potency is read from the fitted curve at half-maximal effect. In a few lines: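 Cytotoxicity counter screen: p53RE-bla, 4,000 cells/well; 5 h settle, 37 C/5% CO2; cpd + HLM 0.5 mg/mL + NADPH 0.5 mg/mL (final); 16 h, 37 C; CellTiter-Glo, 30 min RT, luminescence.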
In general terms: In qHTS, concentration-response curves come from the screen itself.

Assay [9] in a line: p53 small molecule agonists, cell-based qHTS assay with rat liver microsomes: qHTS cell viability counter screen (AID 1963580). Also: nearly all actives have a fitted effect of over 45% in size. Also: potency is read from the fitted curve at half-maximal effect. In a few lines:
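Rat liver microsome (0.5 mg/mL final) and NADPH (0.5 mg/mL final) co-incubation with compounds for 16 h at 37 C on HCT-116 p53RE-bla cells; cytotoxicity taken from intracellular ATP luminescence.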

A short description of assay [10]: p53 small molecule agonists, cell-based qHTS assay: qHTS cell viability counter screen (AID 1963581). Also: nearly all actives have a fitted effect of over 45% in size. In a few lines: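 Multiplexed with the reporter read, a CellTiter-Glo step (30 min, room temperature) gauges ATP-based viability of HCT-116 p53RE-bla cells after 16 h compound incubation at 37 C.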
The target of assay [11] is 5-hydroxytryptamine receptor 2A (Homo sapiens) (UniProt P28223). Nature of the assay: 5-hydroxytryptamine receptor 2A (HTR2A) small molecule antagonists, cell-based qHTS assay (AID 1963586). Also: nearly all actives have a fitted effect of over 45% in size. In a few lines:
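CHO cells stably expressing human HTR2A were plated for 18 h at 37 C, then loaded with calcium dye for 1 h. Compounds were preincubated 5 min at room temperature before DOI (4 nM solution) was added. Kinetic fluorescence was read for 3 min.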

Assay [12] has the same target. As to the kind of experiment: 5-hydroxytryptamine receptor 2A (HTR2A) small molecule agonists, cell-based qHTS assay (AID 1963587). Also: nearly all actives have a fitted effect of over 30% in size. The method, boiled down: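 Kinetic calcium-flux fluorescence (2 min, 1 sec intervals) after compound addition in agonist mode. HTR2A-CHO cells were cultured 18 h, then dye-loaded 1 h at 37 C.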
The target in assay [13] is Muscarinic acetylcholine receptor M1 (Homo sapiens) (UniProt P11229). As to the kind of experiment: Cholinergic receptor muscarinic 1 (CHRM1) small molecule antagonists, cell-based qHTS assay (AID 1963588). Also: nearly all actives have a fitted effect of over 40% in size. The method, boiled down:
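Compounds were tested at 15 concentrations in three independent runs. Dye-loaded CHRM1-CHO cells were exposed 5 min at room temperature before stimulation by acetylcholine added at 50nM. Intracellular calcium was read kinetically on FDSS for 3 min.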

Assay [14] shares this target. Nature of the assay: Cholinergic receptor muscarinic 1 (CHRM1) small molecule agonists, cell-based qHTS assay (AID 1963589). Also: nearly all actives have a fitted effect of over 35% in size. In a few lines:
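qHTS, 15-point titration, 3 independent runs: compounds pin-transferred onto dye-loaded CHRM1-CHO cells (human M1), calcium fluorescence followed every second to detect agonism.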

Assay [15] in a line: cAMP Responsive Elements (CRE) small molecule agonists, cell-based qHTS assay (AID 1963590). The method, boiled down: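 Quantitative HTS for CRE agonists: HEK 293T CRE-bla cells, overnight plating, 3 h compound incubation at 37 C/5% CO2, then 2 h room-temperature LiveBLAzer B/G FRET substrate loading.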
The nature of assay [16]: cAMP Responsive Elements (CRE) small molecule antagonists, cell-based qHTS assay (AID 1963591; active = well fitted inhibition curve with a large enough effect in the signal ratio in the repeat runs, not every such curve was filed as active; the % refers to the signal ratio). In a few lines:
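Fluorescence intensity from cleaved LiveBLAzer B/G substrate (2 h, room temperature) quantified CRE-bla activity in HEK 293T cells exposed 3 h to compound with 0.25 uM final NKH477.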

Assay [17] concerns the target Beta-2 adrenergic receptor (Homo sapiens) (UniProt P07550). As to the kind of experiment: Adrenergic beta2 receptor (ADRB2) small molecule antagonists, cell-based qHTS assay (AID 1963592). Also: nearly all actives have a fitted effect of over 50% in size. Also: potency is read from the fitted curve at half-maximal effect. The method, boiled down:
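Assay format: CHO-ADRB2 cells, 18-20hr seeding at 37C/5% CO2, then compound plus 1nM isoproterenol agonist mix for 0.5hr RT. Homogeneous time-resolved fluorescence cAMP detection after 1hr, expressed as 665/615 nm ratio.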

For assay [18], the target named is D(2) dopamine receptor (Homo sapiens) (UniProt P14416). As to the kind of experiment: Dopamine D2 receptor (DRD2) small molecule agonists, cell-based qHTS assay (AID 1963594). Also: nearly all actives have a fitted effect of over 35% in size. The method, boiled down:
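cAMP accumulation in DRD2-HEK293 cells measured by HTRF after 1 h detection; compounds added 10 min before NKH477 (200nM […]) forskolin-analogue stimulation, 30 min at room temperature, with Ro20-1724 present at 0.1 mM final.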

For assay [19] the target is unchanged. As to the kind of experiment: Dopamine D2 receptor (DRD2) small molecule antagonists, cell-based qHTS assay (AID 1963595; active = well fitted inhibition curve with a large enough effect in the signal ratio in the repeat runs, with a control signal flat; the % refers to the signal ratio). In a few lines:
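Antagonist mode in DRD2-HEK293 cells: after compound addition with 0.1 mM Ro20-1724, cells received quinpirole (12 nM) and NKH477 (200 nM) for 30 min at room temperature; HTRF cAMP read after 1 h detection.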

Assay [20] is described as follows: p53 small molecule agonists, cell-based qHTS assay (AID 1963582; active = well fitted activation curve with a large enough effect in the signal ratio in the repeat runs, not every such curve was filed as active; the % refers to the signal ratio). The method, boiled down: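 Beta-lactamase reporter cells (p53RE-bla) treated with compounds for 16 h at 37 C; FRET substrate, 2 h, room temperature; fluorescence intensity.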

Where “and” joins values, the source holds several entries; their conditions need not be identical. Identical values can stand only once. Records with an inconclusive call do not appear. Where a structure was tested more than once in an assay, its records may differ in their call. Calls of active or inactive are those of the source. Unless noted, calls follow the shape of the full dose curve.

5-hydroxytryptamine receptor 2A (Homo sapiens), sequence (P28223 whole entry, looked up): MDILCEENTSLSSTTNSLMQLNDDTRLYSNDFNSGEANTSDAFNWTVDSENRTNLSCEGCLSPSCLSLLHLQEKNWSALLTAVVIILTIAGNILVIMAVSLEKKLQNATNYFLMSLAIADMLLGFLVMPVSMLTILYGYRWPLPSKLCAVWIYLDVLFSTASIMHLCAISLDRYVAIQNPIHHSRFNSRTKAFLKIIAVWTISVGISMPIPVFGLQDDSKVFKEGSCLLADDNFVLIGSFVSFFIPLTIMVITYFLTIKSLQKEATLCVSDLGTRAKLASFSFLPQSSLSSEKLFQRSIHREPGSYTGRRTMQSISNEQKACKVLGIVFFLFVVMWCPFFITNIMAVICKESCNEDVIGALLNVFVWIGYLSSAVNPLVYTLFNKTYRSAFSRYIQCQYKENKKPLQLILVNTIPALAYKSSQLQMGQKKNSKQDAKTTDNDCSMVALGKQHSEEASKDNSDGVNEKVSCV
Beta-2 adrenergic receptor (Homo sapiens), sequence (P07550 whole entry, looked up): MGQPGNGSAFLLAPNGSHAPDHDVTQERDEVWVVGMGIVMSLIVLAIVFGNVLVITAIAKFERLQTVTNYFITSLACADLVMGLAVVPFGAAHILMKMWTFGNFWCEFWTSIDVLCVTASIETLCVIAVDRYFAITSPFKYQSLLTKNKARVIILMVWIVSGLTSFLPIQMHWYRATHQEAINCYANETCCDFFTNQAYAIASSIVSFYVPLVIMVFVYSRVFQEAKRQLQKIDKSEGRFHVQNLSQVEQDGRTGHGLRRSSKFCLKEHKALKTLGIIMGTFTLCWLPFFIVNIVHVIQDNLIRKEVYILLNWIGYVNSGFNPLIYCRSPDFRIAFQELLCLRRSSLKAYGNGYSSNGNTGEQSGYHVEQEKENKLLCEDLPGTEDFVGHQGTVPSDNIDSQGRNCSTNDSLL
Gonadotropin-releasing hormone receptor (Homo sapiens), sequence (P30968 whole entry, looked up): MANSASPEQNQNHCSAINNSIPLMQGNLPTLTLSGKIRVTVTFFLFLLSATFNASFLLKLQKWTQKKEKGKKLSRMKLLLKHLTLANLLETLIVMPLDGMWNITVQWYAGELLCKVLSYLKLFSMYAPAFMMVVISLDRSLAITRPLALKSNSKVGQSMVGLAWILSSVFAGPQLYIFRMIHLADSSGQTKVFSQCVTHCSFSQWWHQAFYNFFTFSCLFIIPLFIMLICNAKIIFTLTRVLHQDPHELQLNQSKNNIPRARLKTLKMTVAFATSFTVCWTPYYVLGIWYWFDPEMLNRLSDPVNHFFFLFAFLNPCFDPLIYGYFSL
Muscarinic acetylcholine receptor M1 (Homo sapiens), sequence (P11229 whole entry, looked up): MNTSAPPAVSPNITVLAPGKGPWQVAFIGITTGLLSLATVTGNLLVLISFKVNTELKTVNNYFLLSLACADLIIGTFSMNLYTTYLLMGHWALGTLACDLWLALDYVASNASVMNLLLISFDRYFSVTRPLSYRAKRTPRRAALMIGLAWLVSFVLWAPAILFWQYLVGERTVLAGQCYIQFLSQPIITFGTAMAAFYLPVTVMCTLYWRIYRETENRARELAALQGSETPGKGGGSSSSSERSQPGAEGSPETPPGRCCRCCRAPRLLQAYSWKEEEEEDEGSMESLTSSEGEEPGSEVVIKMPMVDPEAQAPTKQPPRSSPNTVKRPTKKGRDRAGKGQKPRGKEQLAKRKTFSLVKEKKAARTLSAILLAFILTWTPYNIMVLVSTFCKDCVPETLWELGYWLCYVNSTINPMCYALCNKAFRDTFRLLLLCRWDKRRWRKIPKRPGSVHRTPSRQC
D(2) dopamine receptor (Homo sapiens), sequence (P14416 whole entry, looked up): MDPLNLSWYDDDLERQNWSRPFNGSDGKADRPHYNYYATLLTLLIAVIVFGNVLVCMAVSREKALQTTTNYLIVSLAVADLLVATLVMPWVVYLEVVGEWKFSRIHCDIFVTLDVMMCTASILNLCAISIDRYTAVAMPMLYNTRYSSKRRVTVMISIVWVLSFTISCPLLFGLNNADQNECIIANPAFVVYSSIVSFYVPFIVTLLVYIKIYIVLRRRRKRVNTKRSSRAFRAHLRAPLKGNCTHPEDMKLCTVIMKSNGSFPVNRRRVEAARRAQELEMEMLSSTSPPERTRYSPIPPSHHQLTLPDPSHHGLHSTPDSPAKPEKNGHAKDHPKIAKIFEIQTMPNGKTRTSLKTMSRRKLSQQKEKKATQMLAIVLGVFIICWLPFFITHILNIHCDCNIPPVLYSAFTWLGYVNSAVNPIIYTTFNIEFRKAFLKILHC
KiSS-1 receptor (Homo sapiens), sequence (Q969F8 whole entry, looked up): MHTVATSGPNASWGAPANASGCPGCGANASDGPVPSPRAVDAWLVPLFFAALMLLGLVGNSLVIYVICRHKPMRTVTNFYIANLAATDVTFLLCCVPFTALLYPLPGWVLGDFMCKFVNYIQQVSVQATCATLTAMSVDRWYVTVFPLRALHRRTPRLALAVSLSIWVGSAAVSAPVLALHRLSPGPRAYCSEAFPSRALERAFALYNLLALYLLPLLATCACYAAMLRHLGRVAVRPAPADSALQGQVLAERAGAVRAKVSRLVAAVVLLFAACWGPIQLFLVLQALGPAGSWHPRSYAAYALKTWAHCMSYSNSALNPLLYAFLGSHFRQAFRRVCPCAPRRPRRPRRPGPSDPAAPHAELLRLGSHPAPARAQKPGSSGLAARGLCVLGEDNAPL

As for `O=C1CC(=O)NC(=O)N1`, the Potency result in assay [1], in assay [2], in assay [3], in assay [4], in assay [5] and in [6] was “inactive” throughout. The Potency result in assay [7], in assay [8], in [9], in [10], in assay [11] and in [12] was “inactive” in each case. For the same molecule, the Potency result in [13], in assay [14], in assay [15], in assay [16], in assay [17] and in [18] was “inactive” in each case. Further, the Potency result in [19] is “inactive”.
Take `CC(C)=CC1C(C(=O)OCc2cccc(Oc3ccccc3)c2)C1(C)C` (configuration not stated): the Potency entry in [1], in assay [2], in assay [3], in [4], in assay [5] and in [6] was “inactive” throughout. The Potency result in assay [7], in [8], in assay [10], in assay [20], in assay [12] and in assay [13] was “inactive” each time. The Potency result in [14], in [15], in assay [16], in assay [17], in assay [18] and in assay [19] was “inactive” in each case.
`Clc1ccc(C2(Cn3cncn3)OCCO2)c(Cl)c1`: the Potency entry in assay [1], in assay [2], in assay [3], in assay [4], in [5] and in assay [6] was “inactive” in each case. The Potency result in assay [7], in assay [8], in assay [10], in [20], in assay [11] and in [12] was “inactive” each time. Besides, the Potency entry in assay [13], in assay [14], in assay [15], in [16], in assay [17] and in assay [18] was “inactive” in each case. Also, the Potency entry in assay [19] was “inactive”.
On to `O=C(CCN1CC1)OCC(CO)(COC(=O)CCN1CC1)COC(=O)CCN1CC1`, for which the Potency entry in assay [1], in [2], in assay [3], in [4], in assay [5] and in assay [6] was “inactive” in each case. In addition, the Potency entry in [7], in assay [8], in assay [10], in assay [20], in [11] and in assay [12] was “inactive” throughout. The Potency entry in assay [13], in assay [14], in [15], in assay [16], in assay [17] and in assay [18] was “inactive” each time. Besides, in assay [19], the Potency entry is “inactive”.
With `C=CCc1ccc2c(c1)OCO2`, the Potency result in assay [1], in assay [2], in [3], in assay [4], in assay [5] and in assay [6] was “inactive” each time. In addition, the Potency result in assay [7], in assay [8], in assay [10], in assay [20], in assay [15] and in assay [16] was “inactive” throughout. In addition, the Potency entry in assay [17], in [18] and in assay [19] was “inactive” throughout.
Take `C=CCBr`: the Potency entry in [1], in assay [2], in [3], in assay [4], in [5] and in [6] was “inactive” throughout. Moreover, the Potency result in assay [7], in assay [8], in assay [9], in [20], in assay [11] and in [13] was “inactive” each time. In addition, the Potency result in [14], in [15], in assay [16], in [17], in assay [18] and in assay [19] was “inactive” throughout.
As for `O=c1[nH]c2ccccc2n1C1CCN(CCCC(c2ccc(F)cc2)c2ccc(F)cc2)CC1`, the Potency in assay [1] was 27.3 µM (active) and 13.3 µM (active); in assay [8], 28.9 µM (active) and inactive; in [9] it was 40.8 µM (active) and inactive; in assay [17], 33.5 µM (active). The Potency entry in assay [2], in assay [3], in [4], in assay [5], in assay [6] and in assay [7] was “inactive” in each case. The Potency result in assay [12], in [13], in assay [14] and in assay [18] was “inactive” throughout.
For `c1ccc2c(c1)Nc1ccccc1S2`, the Potency result in assay [1], in [3], in [4], in assay [5], in [6] and in assay [7] was “inactive” throughout. For the same molecule, the Potency result in assay [8], in assay [10], in assay [20], in [15], in [16] and in [17] was “inactive” each time. Also, the Potency entry in assay [18] and in assay [19] was “inactive” each time. In assay [2], the Potency was 61.1 µM (active) and inactive.
